# PubChem BioAssay (NCATS)
# Records with an inconclusive call do not appear. Where a call stands in place of a potency, no number is given. Activity calls are given as the source filed them. Unless noted, calls follow the shape of the dose curve; as a rule, active = well fitted curve in the direction sought with a large enough effect; inconclusive = small, poorly fitted or top-dose-only effect, or another doubt; inactive = no such curve, though single readings can be large; an effect the other way counts as inactive or inconclusive.
# What was measured:
# [1] = qHTS of Trypanosoma Brucei Inhibitors: LOPAC Validation (AID 624147); also: potency is read from the fitted curve at half-maximal effect
# Summary of the method: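 TbPYK + substrate in 50 mM TEA pH 7.2, 100 mM KCl, 10 mM MgCl2, 0.05% BSA, 0.01% Tween-20; cpd pinned; ADP 130 uM final; 45 min RT; Kinase-Glo Plus 10 min; luminescence endpoint.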
# [2] = qHTS of Nrf2 Activators: LOPAC Validation (AID 624149)
# Summary of the method: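 Following overnight seeding in 5% FBS OPTI-MEM, AREc32_Fluc cells receive compounds for a 24 hr incubation at 37 deg C with 5% CO2. Steady-Glo is added, and after 30 min at RT luminescence is recorded.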
# [3] = molecular target: Glucagon-like peptide 1 receptor (Homo sapiens) (UniProt P43220); test: qHTS of GLP-1 Receptor Agonists: LOPAC Validation (AID 624148);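 also: higher luminescence signal means agonism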
# Summary of the method: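 HEK293 cells stably co-expressing a cAMP-responsive luciferase reporter and a hypersensitive GLP-1R were plated 12 h at 37 °C and exposed to compounds for 4-6 hr at 37 °C, 5% CO2. Luminescence was read 12 min after adding detection reagent.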
# [4] = HTS Assay for Allosteric Antagonists of the Human D2 Dopamine Receptor: Hit Validation in HTRF (AID 624455);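 also: stable D1 dopamine receptor cell line scored for blocking the D1 response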
# Summary of the method: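 Validation of hits used D1 receptor stably expressed in cells with HTRF detection of response inhibition; origin screen measured calcium flux following EC80 dopamine in a force-coupled, inducible Hek293 Trex D2 cell line.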
# [5] = Cytotoxicity counterscreen for NFkB agonists and antagonists (AID 624476);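 also: cells exposed to compound for 48 hours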
# [6] = qHTS Assay for Identification of Small Molecule Agonists for NFkB Signaling Pathway. (AID 624478);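 also: compounds tested together with TNF alpha at its EC50 of 10 pM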
# Summary of the method: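 Assay medium contained 0.5% FBS and 10 mM HEPES pH 7.3. Compounds were added together with TNF alpha (10 pM final), incubated 5 h at 37 C, and the beta-lactamase signal was measured fluorometrically.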
# [7] = qHTS Assay for Identification of Small Molecule Antagonists for NFkB Signaling Pathway. (AID 624479; calls by dose curve;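 also: pathway stimulated with TNF alpha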)
# [8] = Cell Proliferation Assay against the TMD8 Cell Line (AID 651645); conditions: TMD8 DLBCL cell line proliferation/viability; at 46.1 µM (top of the series) unless noted;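 also: cells exposed to compound for 48 h before reading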
# Summary of the method: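 500 TMD8 cells/well, RPMI + Glutamax, no phenol red, 5% FBS; cpd added immediately; 48 h, 37C, 5% CO2; CellTiter-Glo, luminescence. Controls: DMSO = 100%, bortezomib 9.2 uM final = 0%.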
# [9] = Cell Proliferation Assay against the HBL1 Cell Line (AID 651646); conditions: HBL1 DLBCL cells; at 46.1 µM (top of the series) unless noted;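 also: cells exposed to compound for 48 h before reading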
# Summary of the method: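 After a 48 h incubation of 500 HBL1 cells/well in phenol red-free RPMI plus 5% FBS, relative luciferase units from CellTiter-Glo gave percent activity against DMSO and 9.2 uM bortezomib (final) controls.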
# [10] = molecular target: Tumor susceptibility gene 101 protein (Homo sapiens) (UniProt Q99816); test: qHTS Assay for Iinhibitors of HIV-1 Budding by Blocking the Interaction of PTAP/TSG101: Hit Validation (AID 651600); conditions: PTAP peptide/TSG101 UEV interaction, biochemical assay; also: potency is read from the fitted curve at half-maximal effect; nearly all actives have a fitted effect of over 70% in size
# Summary of the method: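 Compounds are added to the Tsg101 binding domain (10 uM final) in pH 7.5 HEPES buffer. FITC-PTAP peptide follows at 50 nM final. After 20 min at r.t., polarized FITC emission is measured.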
# Sequence of Glucagon-like peptide 1 receptor (Homo sapiens) (P43220 whole entry, looked up): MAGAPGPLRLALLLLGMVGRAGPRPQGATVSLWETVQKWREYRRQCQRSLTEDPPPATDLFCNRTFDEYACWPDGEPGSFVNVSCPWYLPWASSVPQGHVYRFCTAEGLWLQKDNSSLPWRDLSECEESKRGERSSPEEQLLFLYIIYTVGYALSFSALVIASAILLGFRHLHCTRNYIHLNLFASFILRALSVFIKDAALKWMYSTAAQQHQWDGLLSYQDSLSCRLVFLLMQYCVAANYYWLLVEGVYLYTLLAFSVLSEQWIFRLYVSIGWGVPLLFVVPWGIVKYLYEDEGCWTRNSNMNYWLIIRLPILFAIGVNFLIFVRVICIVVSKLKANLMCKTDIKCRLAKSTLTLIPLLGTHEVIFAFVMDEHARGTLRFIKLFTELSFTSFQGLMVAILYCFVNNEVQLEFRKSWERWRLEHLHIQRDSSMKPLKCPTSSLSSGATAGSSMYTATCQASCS
# Sequence of Tumor susceptibility gene 101 protein (Homo sapiens) (Q99816 whole entry, looked up, the tested form may be a part): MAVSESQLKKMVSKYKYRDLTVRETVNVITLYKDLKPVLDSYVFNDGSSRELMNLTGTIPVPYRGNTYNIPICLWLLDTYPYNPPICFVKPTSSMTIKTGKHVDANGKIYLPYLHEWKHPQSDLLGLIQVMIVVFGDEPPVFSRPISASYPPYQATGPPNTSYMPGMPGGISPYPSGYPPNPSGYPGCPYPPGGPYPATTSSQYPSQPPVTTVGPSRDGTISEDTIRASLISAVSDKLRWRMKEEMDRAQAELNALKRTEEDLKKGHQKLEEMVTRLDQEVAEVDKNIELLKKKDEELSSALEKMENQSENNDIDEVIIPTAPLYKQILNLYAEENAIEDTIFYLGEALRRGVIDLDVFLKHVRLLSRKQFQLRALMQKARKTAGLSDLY
smiles,measurement,setting,value
COc1ccc(C2CNC(=O)C2)cc1OC1CCCC1 (centres undefined),Potency,[1],inactive
same,outcome,[2],inactive
Nc1ccn([C@H]2CC[C@@H](CO)O2)c(=O)n1,Potency,[1],inactive
same,outcome,[2],inactive
CN1CCN(CCCN2c3ccccc3Sc3ccc(Cl)cc32)CC1,Potency,[1],inactive
same,outcome,[2],inactive
CN(Cc1cnc2nc(N)nc(N)c2n1)c1ccc(C(=O)N[C@@H](CCC(=O)O)C(=O)O)cc1,Potency,[1],inactive
same,outcome,[2],inactive
CCCCc1oc2ccccc2c1C(=O)c1cc(I)c(OCCN(CC)CC)c(I)c1,Potency,[1],inactive
same,outcome,[2],inactive
COc1cc2c(c(OC)c1OC)-c1ccc(OC)c(=O)cc1[C@@H](NC(C)=O)CC2,Potency,[1],inactive
same,outcome,[2],inactive
CN1CCC(=C2c3ccccc3C=Cc3ccccc32)CC1,Potency,[1],inactive
same,outcome,[2],inactive
Cc1cn([C@H]2C=C[C@@H](CO)O2)c(=O)[nH]c1=O,Potency,[1],inactive
same,outcome,[2],inactive
Clc1ccc(C(c2ccccc2Cl)C(Cl)Cl)cc1 (centres undefined),Potency,[1],inactive
same,Potency,[3],inactive
same,outcome,[2],inactive
same,Potency,[4],inactive
NCCS(=O)(=O)O,Potency,[1],inactive
same,outcome,[2],inactive
CC(C)C(=O)Nc1ccc([N+](=O)[O-])c(C(F)(F)F)c1,Potency,[1],inactive
same,outcome,[2],inactive
Cn1ccc2cc3c(cc21)CCN3C(=O)Nc1cccnc1,Potency,[1],inactive
same,Potency,[3],inactive
same,outcome,[2],inactive
same,Potency,[5],inactive
same,outcome,[6],inactive
same,Potency,[7],inactive
same,viability (% of control),[8],102%
same,"viability, percent of control",[9],88.1%
Fc1ccc([C@@H]2CCNC[C@H]2COc2ccc3c(c2)OCO3)cc1,Potency,[1],inactive
same,outcome,[2],inactive
OCCN(CCO)c1nc(N2CCCCC2)c2nc(N(CCO)CCO)nc(N3CCCCC3)c2n1,Potency,[1],inactive
same,Potency,[3],inactive
same,Potency,[4],inactive
same,Potency,[10],18.3 µM (active)
N[C@@H](Cc1c[nH]c2ccc(O)cc12)C(=O)O,Potency,[1],inactive
same,Potency,[3],inactive
same,outcome,[2],inactive
same,Potency,[4],inactive
O=C(c1ccc(F)cc1)C1CCN(CCn2c(=O)[nH]c3ccccc3c2=O)CC1,Potency,[1],inactive
same,Potency,[3],inactive
same,outcome,[2],inactive
same,Potency,[4],inactive
Clc1ccc2c(c1)C(N1CCNCC1)=Nc1ccccc1O2,Potency,[1],inactive
same,Potency,[3],inactive
same,outcome,[2],inactive
same,Potency,[4],inactive
O=C(c1ccc(OCCN2CCCCC2)cc1)c1c(-c2ccc(O)cc2)sc2cc(O)ccc12,Potency,[1],inactive
same,Potency,[3],inactive
same,outcome,[2],inactive
same,Potency,[4],inactive
Clc1ccccc1C(c1ccccc1)(c1ccccc1)n1ccnc1,Potency,[1],inactive
same,outcome,[2],inactive
Nc1c2c(nc3ccccc13)CCCC2,Potency,[1],inactive
same,Potency,[3],inactive
same,outcome,[2],inactive
same,Potency,[4],inactive
CC(COc1ccccc1)N(CCCl)Cc1ccccc1 (centres undefined),Potency,[1],inactive
same,outcome,[2],inactive
NS(=O)(=O)c1cc2c(cc1Cl)NCNS2(=O)=O,Potency,[1],inactive
same,outcome,[2],inactive
Clc1ccc2nsnc2c1NC1=NCCN1,Potency,[1],inactive
same,outcome,[2],inactive
Cc1ccc(C(=O)Nc2ccc(S(=O)(=O)O)c3cc(S(=O)(=O)O)cc(S(=O)(=O)O)c23)cc1NC(=O)c1cccc(NC(=O)Nc2cccc(C(=O)Nc3cc(C(=O)Nc4ccc(S(=O)(=O)O)c5cc(S(=O)(=O)O)cc(S(=O)(=O)O)c45)ccc3C)c2)c1,Potency,[3],inactive
same,outcome,[2],inactive
same,Potency,[4],inactive
COc1ccccc1N1CCN(CC(O)COc2cccc3ccccc23)CC1 (centres undefined),Potency,[1],inactive
same,outcome,[2],inactive
same,Potency,[4],inactive
CN(C)CCCN1c2ccccc2CCc2ccc(Cl)cc21,Potency,[1],inactive
same,outcome,[2],inactive
same,Potency,[4],inactive
CC(C)NCC(O)COc1ccc(CCOCC2CC2)cc1 (centres undefined),Potency,[1],inactive
same,outcome,[2],inactive
same,Potency,[4],inactive
CN1C(C(=O)Nc2ccccn2)=C(O)c2ccccc2S1(=O)=O,Potency,[1],inactive
same,outcome,[2],inactive
same,Potency,[4],inactive
C[C@](N)(Cc1ccc(O)c(O)c1)C(=O)O,Potency,[3],inactive
same,outcome,[2],inactive
same,Potency,[4],inactive
Cn1c(=O)c2c(ncn2C)n(C)c1=O,Potency,[1],inactive
same,outcome,[2],inactive
same,Potency,[4],inactive
COc1cc2nc(N3CCN(C(=O)C4COc5ccccc5O4)CC3)nc(N)c2cc1OC (centres undefined),Potency,[1],inactive
same,outcome,[2],inactive
same,Potency,[4],inactive
CC1(CN2CCC(n3c(=O)[nH]c4ccccc43)CC2)OCc2ccccc2-n2cccc21 (centres undefined),outcome,[6],inactive
same,viability (% of control),[8],12.7%
same,"viability, percent of control",[9],6.74%
CC(C)NCC(O)c1ccc(O)c(O)c1 (centres undefined),Potency,[1],inactive
same,outcome,[2],inactive
same,Potency,[4],inactive
O=C1N(c2ccccc2)c2ccccc2C1(Cc1ccncc1)Cc1ccncc1,Potency,[1],inactive
same,outcome,[2],inactive
CC(C(=O)O)c1cccc(C(=O)c2ccccc2)c1 (centres undefined),Potency,[1],inactive
same,Potency,[4],inactive
Cc1cc(C(C)(C)C)c(O)c(C)c1CC1=NCCN1,Potency,[1],inactive
same,outcome,[2],inactive
same,Potency,[4],inactive
CC#C[C@]1(O)CC[C@H]2[C@@H]3CCC4=CC(=O)CCC4=C3[C@@H](c3ccc(N(C)C)cc3)C[C@@]21C,Potency,[1],21.3 µM (active)
same,outcome,[2],inactive
same,Potency,[4],inactive
O=c1[nH]cc(F)c(=O)[nH]1,Potency,[1],inactive
same,outcome,[2],inactive
same,Potency,[4],inactive
